Data published in PubChem BioAssay (EPA / NIEHS).
Calls of active or inactive are those of the source. The calls were made as follows: active = hit-call score of the fitted dose curve at least 0.9, where 1 is the maximum; inactive = score below 0.9.

Legend:
Conditions in all cases: mRNA level, 48 h; actives raise or lower the signal
[1] = read-out: catalase (CAT), CAT (gene 847); test: LTEA_HepaRG_CAT: Life Technologies and Expression Analysis (LTEA) Assay for catalase (CAT) using HepaRG (AID 2283452)
Method in brief: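 HepaRG cells in serum-free induction medium, 0.5% DMSO vehicle, exposed 48 h in duplicate over 8 half-log concentrations from 100 uM. CAT mRNA measured by qRT-PCR, normalized to ACTB, GAPDH, POLR2A; bidirectional fit versus DMSO.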

[2] = read-out: flavin-containing dimethylaniline monooxygenases 3 (FMO3), FMO3 (gene 2328); test: LTEA_HepaRG_FMO3: Life Technologies and Expression Analysis (LTEA) Assay for flavin-containing dimethylaniline monooxygenases 3 (FMO3) using HepaRG (AID 2283453)
Method in brief: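 Differentiated HepaRG cells in serum-free induction medium, exposed 48 h in duplicate to 8 half-log concentrations up to 100 uM in 0.5% DMSO. FMO3 mRNA by qRT-PCR, normalized to ACTB, GAPDH, POLR2A; bidirectional fit vs DMSO.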

[3] = read-out: Cytochrome P450 (CYP1A1), CYP1A1 (gene 1543); test: LTEA_HepaRG_CYP1A1: Life Technologies and Expression Analysis (LTEA) Assay for Cytochrome P450 (CYP1A1) using HepaRG (AID 2283454)
Method in brief: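 CYP1A1 transcript levels measured by Fluidigm qRT-PCR against three housekeeping genes, 48 h after chemical dosing of human HepaRG cells (highest concentration 100 uM, half-log steps, 0.5% DMSO vehicle). Gain or loss of signal fitted relative to DMSO.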

[4] = read-out: CFLAR gene, CFLAR (gene 8837); test: LTEA_HepaRG_CFLAR: Life Technologies and Expression Analysis (LTEA) Assay for CFLAR gene using HepaRG (AID 2283455)
Method in brief: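 Differentiated HepaRG cells in serum-free induction medium were exposed 48 h in duplicate to eight half-log concentrations up to 100 uM in 0.5% DMSO; mRNA measured by TaqMan qRT-PCR, normalized to ACTB, GAPDH, POLR2A; bidirectional fitting versus DMSO.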

[5] = read-out: Forkhead box O1 (FOXO1), FOXO1 (gene 2308); test: LTEA_HepaRG_FOXO1: Life Technologies and Expression Analysis (LTEA) Assay for Forkhead box O1 (FOXO1) using HepaRG (AID 2283456)
Method in brief: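 Differentiated HepaRG cells, in serum-free induction medium with 0.5% DMSO, exposed 48 h in duplicate to 8-point half-log series from 100 uM. FOXO1 mRNA measured by TaqMan qRT-PCR, normalized to ACTB, GAPDH, POLR2A; bidirectional fit versus DMSO.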

[6] = read-out: growth arrest and DNA damage 45 (GADD45A), GADD45A (gene 1647); test: LTEA_HepaRG_GADD45A: Life Technologies and Expression Analysis (LTEA) Assay for growth arrest and DNA damage 45 (GADD45A) using HepaRG (AID 2283458)
Method in brief: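 Differentiated HepaRG cells exposed 48 h in serum-free induction medium to 8 concentrations, top 100 uM in half-log steps, 0.5% DMSO. GADD45A mRNA quantified by qRT-PCR, normalized to ACTB, GAPDH and POLR2A; bidirectional fit versus DMSO.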

[7] = read-out: Forkhead box O3 (FOXO3), FOXO3 (gene 2309); test: LTEA_HepaRG_FOXO3: Life Technologies and Expression Analysis (LTEA) Assay for Forkhead box O3 (FOXO3) using HepaRG (AID 2283459)
Method in brief: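 Differentiated human HepaRG cells, 48 h post-plating, exposed in duplicate for 48 h in serum-free induction medium; 8-point half-log series from 100 uM in 0.5% DMSO. FOXO3 mRNA by TaqMan qRT-PCR, normalized to ACTB/GAPDH/POLR2A; bidirectional fit versus DMSO.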

[8] = read-out: ABC Transporter (ABCB1), ABCB1 (gene 5243); test: LTEA_HepaRG_ABCB1: Life Technologies and Expression Analysis (LTEA) Assay for ABC Transporter (ABCB1) using HepaRG (AID 2283460)
Method in brief: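 HepaRG cells exposed in duplicate for 48 h in serum-free induction medium to eight half-log concentrations up to 100 uM in 0.5% DMSO. ABCB1 mRNA quantified by qRT-PCR, normalised to ACTB, GAPDH and POLR2A; fitted bidirectionally versus DMSO.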

[9] = read-out: growth arrest and DNA damage 45 (GADD45B), GADD45B (gene 4616); test: LTEA_HepaRG_GADD45B: Life Technologies and Expression Analysis (LTEA) Assay for growth arrest and DNA damage 45 (GADD45B) using HepaRG (AID 2283461)
Method in brief: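 Transcript level quantified by Fluidigm TaqMan qRT-PCR with three housekeeping genes for normalization, analyzed for up- or down-regulation against 0.5% DMSO. HepaRG cultures dosed 48 h at eight half-log concentrations up to 100 uM, duplicates.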

[10] = read-out: ABC Transporter (ABCC3), ABCC3 (gene 8714); test: LTEA_HepaRG_ABCC3: Life Technologies and Expression Analysis (LTEA) Assay for ABC Transporter (ABCC3) using HepaRG (AID 2283462)
Method in brief: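 Transcript level by TaqMan qRT-PCR, normalised to three housekeeping genes, fitted in both directions relative to vehicle. Chemicals tested in duplicate at eight half-log concentrations up to 100 uM for 48 h on HepaRG cells (0.5% DMSO).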

[11] = read-out: ABC Transporter (ABCB11), ABCB11 (gene 8647); test: LTEA_HepaRG_ABCB11: Life Technologies and Expression Analysis (LTEA) Assay for ABC Transporter (ABCB11) using HepaRG (AID 2283463)
Method in brief: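 Differentiated human HepaRG cells in serum-free induction medium, dosed in duplicate for 48 h. Eight-point half-log series from 100 uM in 0.5% DMSO; ABCB11 mRNA by qRT-PCR, normalized to ACTB, GAPDH, POLR2A, fitted bidirectionally versus DMSO.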

[12] = read-out: ABC Transporter (ABCC2), ABCC2 (gene 1244); test: LTEA_HepaRG_ABCC2: Life Technologies and Expression Analysis (LTEA) Assay for ABC Transporter (ABCC2) using HepaRG (AID 2283464)
Method in brief: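 Endpoint is ABCC2 transcript level from qRT-PCR, normalized to three housekeeping genes and fitted bidirectionally relative to DMSO. Human HepaRG cells received test chemical for 48 h at up to 100 uM (8 points, half-log steps, 0.5% DMSO), duplicate wells.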

[13] = read-out: Broad substrate specificity ATP-binding cassette transporter ABCG2 (Homo sapiens) (UniProt Q9UNQ0); test: LTEA_HepaRG_ABCG2: Life Technologies and Expression Analysis (LTEA) Assay for ABC Transporter (ABCG2) using HepaRG (AID 2283465)
Method in brief: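 Differentiated HepaRG cells were exposed for 48 h in serum-free induction medium to 8 half-log concentrations, top 100 uM, in 0.5% DMSO. ABCG2 mRNA was measured by qRT-PCR, normalized to ACTB, GAPDH and POLR2A, with bidirectional fitting versus DMSO.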

[14] = read-out: ATP-citrate lyase (ACLY), ACLY (gene 47); test: LTEA_HepaRG_ACLY: Life Technologies and Expression Analysis (LTEA) Assay for ATP-citrate lyase (ACLY) using HepaRG (AID 2283466)
Method in brief: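 Differentiated HepaRG cells exposed 48 h in serum-free induction medium to eight half-log concentrations up to 100 uM in 0.5% DMSO, duplicates. Transcript measured by Fluidigm TaqMan qRT-PCR, normalized to ACTB, GAPDH, POLR2A; bidirectional fit versus DMSO.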

[15] = read-out: Peroxisomal acyl-coenzyme A oxidase 1 (ACOX1) gene, ACOX1 (gene 51); test: LTEA_HepaRG_ACOX1: Life Technologies and Expression Analysis (LTEA) Assay for Peroxisomal acyl-coenzyme A oxidase 1 (ACOX1) gene using HepaRG (AID 2283467)
Method in brief: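 HepaRG cells, plated 48 h then switched to serum-free induction medium, were exposed in duplicate for 48 h to 8-point half-log concentrations up to 100 uM in 0.5% DMSO. ACOX1 mRNA was measured by qRT-PCR, normalized to ACTB/GAPDH/POLR2A, and fitted bidirectionally versus DMSO.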

[16] = read-out: Alkaline Phosphatase, Placental (ALPP) gene, ALPP (gene 250); test: LTEA_HepaRG_ALPP: Life Technologies and Expression Analysis (LTEA) Assay for Alkaline Phosphatase, Placental (ALPP) gene using HepaRG (AID 2283468)
Method in brief: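 ALPP transcript level, measured by qRT-PCR and normalized to three housekeeping genes (ACTB, GAPDH, POLR2A), after 48 h dosing of differentiated HepaRG in serum-free induction medium. Top concentration 100 uM with half-log dilutions (8 points, 0.5% DMSO, duplicates); bidirectional fitting relative to DMSO.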

[17] = read-out: Bcl-2 (BAD) gene, BAD (gene 572); test: LTEA_HepaRG_BAD: Life Technologies and Expression Analysis (LTEA) Assay for Bcl-2 (BAD) gene using HepaRG (AID 2283469)
Method in brief: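 Differentiated HepaRG cells were exposed in duplicate in 0.5% DMSO for 48 h to eight-point half-log concentrations up to 100 uM. BAD mRNA was measured by Fluidigm TaqMan qRT-PCR, normalized to ACTB, GAPDH and POLR2A, and fitted bidirectionally against DMSO.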

[18] = read-out: Bcl-2 (BAX) gene, BAX (gene 581); test: LTEA_HepaRG_BAX: Life Technologies and Expression Analysis (LTEA) Assay for Bcl-2 (BAX) gene using HepaRG (AID 2283470)
Method in brief: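 Differentiated HepaRG cells exposed 48 h in serum-free induction medium, eight half-log concentrations from 100 uM, in duplicate, 0.5% DMSO vehicle. BAX mRNA by TaqMan qRT-PCR, normalised to ACTB, GAPDH and POLR2A.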

[19] = read-out: adenosine kinase (ADK) gene, ADK (gene 132); test: LTEA_HepaRG_ADK: Life Technologies and Expression Analysis (LTEA) Assay for adenosine kinase (ADK) gene using HepaRG (AID 2283471)
Method in brief: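 Read-out is ADK transcript level measured by qRT-PCR and normalised to three housekeeping genes. Cells are human HepaRG, dosed for 48 h at up to 100 uM in 0.5% DMSO. Gain or loss of signal is fitted against DMSO controls.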

Measured: AC50

Chain of Broad substrate specificity ATP-binding cassette transporter ABCG2 (Homo sapiens) (Q9UNQ0 whole entry, looked up): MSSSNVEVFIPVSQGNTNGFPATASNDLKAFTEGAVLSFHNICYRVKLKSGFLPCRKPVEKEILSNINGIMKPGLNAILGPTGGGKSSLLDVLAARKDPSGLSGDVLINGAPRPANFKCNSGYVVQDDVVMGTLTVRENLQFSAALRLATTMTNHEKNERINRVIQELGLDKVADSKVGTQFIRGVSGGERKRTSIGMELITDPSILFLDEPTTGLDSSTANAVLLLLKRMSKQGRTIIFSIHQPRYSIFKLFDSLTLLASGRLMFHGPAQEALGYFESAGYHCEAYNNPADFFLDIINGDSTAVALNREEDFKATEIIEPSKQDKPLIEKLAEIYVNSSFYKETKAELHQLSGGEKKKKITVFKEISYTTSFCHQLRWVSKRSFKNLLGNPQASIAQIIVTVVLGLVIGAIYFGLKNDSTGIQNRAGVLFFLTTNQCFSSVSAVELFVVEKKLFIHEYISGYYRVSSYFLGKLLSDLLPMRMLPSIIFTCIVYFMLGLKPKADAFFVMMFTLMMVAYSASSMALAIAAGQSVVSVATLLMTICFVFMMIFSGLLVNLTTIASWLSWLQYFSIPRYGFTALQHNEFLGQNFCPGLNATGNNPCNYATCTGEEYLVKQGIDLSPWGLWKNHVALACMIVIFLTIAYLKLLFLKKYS

CN(C)[C@@H]1C(=O)C(C(N)=O)=C(O)[C@@]2(O)C(=O)C3=C(O)c4c(O)cccc4[C@@](C)(O)[C@H]3C[C@@H]12
inactive: [1] | [2] | [4] | [5] | [6] | [7] | [8] | [9] | [10] | [11] | [12] | [13] | [14] | [15] | [16] | [17] | [18] | [19]
active: [3] 34.7 µM

CCOC(=O)[C@]1(c2ccccc2)Oc2ccccc2[C@@H]1N
active: [1] 88.2 µM | [2] 78.6 µM | [3] 13 µM | [5] 83.3 µM | [6] 76.2 µM | [9] 76.8 µM | [11] 78.7 µM | [12] 82.2 µM | [13] 50 µM | [15] 87.5 µM | [16] 50 µM | [18] 75.7 µM
inactive: [4] | [7] | [8] | [10] | [14] | [17] | [19]

ClCCOCCCl
inactive: [1] | [2] | [3] | [4] | [5] | [6] | [7] | [8] | [9] | [10] | [11] | [12] | [13] | [14] | [15] | [16] | [17] | [18] | [19]

O=[N+]([O-])C(Br)(CO)CO
active: [3] 50 µM
inactive: [1] | [2] | [4] | [5] | [6] | [7] | [8] | [9] | [10] | [11] | [12] | [13] | [14] | [15] | [16] | [17] | [18] | [19]
